Screening results (PubChem BioAssay)
TDP1 inh: qHTS Assay for Inhibitors of Tyrosyl-DNA Phosphodiesterase (TDP1) | recombinant TDP1, AlphaScreen DNA substrate cleavage | Potency, µM (doses to about 130 µM), without a hit: top-dose activity change, negative = inhibition, hits mostly inhibitors | Tyrosyl-DNA phosphodiesterase 1 (Homo sapiens), Q9NUW8 | 350,000 compounds, 0.28% hits; further: potency means the concentration at half of the fitted maximal effect; on the % scale 0 is the no-effect control and ±100 the full control effect; nearly all actives have a fitted effect of over 40% in size
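E. coli-derived human Tdp1, 1 nM final. Cpd preinc 15 min RT; substrate 15 nM final, 5 min RT; AS bead mix 10 ug/ml final, 10 min RT. Signal loss = tyrosine-FITC cleavage. No-enzyme wells = max signal.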
JMJD2A Tudor inh: qHTS Assay for Inhibitors of JMJD2A-Tudor Domain; AlphaScreen JMJD2A-Tudor / H3K4me3 peptide binding; Potency, µM (top dose mostly 114 µM), inactives show at the highest dose activity change, negative = inhibition, actives largely listed as inhibitors; 390,000 compounds, 4.4% hits; AID 504339, 2011; further: potency means the concentration at half of the fitted maximal effect; on the % scale 0 is the no-effect control and ±100 the full control effect; nearly all actives have a fitted effect of over 50% in size
HP1b binding inh: HTS for Inhibitors of HP1-beta Chromodomain Interactions with Methylated Histone Tails | Chromobox protein homolog 1 (Homo sapiens), P83916 | AlphaScreen HP1-beta / biotin-H3K9me3 peptide binding | Potency, µM (doses to about 114 µM), for the others: at the top dose activity change, negative = inhibition, hits mostly inhibitors | 390,000 compounds, 0.56% hits | AID 540317, 2011; further: potency means the concentration at half of the fitted maximal effect; nearly all actives have a fitted effect of over 70% in size
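Compound inhibition of the preformed complex between 50 nM HP1-beta and 50 nM biotinylated H3K9me3 peptide was read by AlphaScreen. Buffer was PBS pH 7.4 with 0.01% Tween-20. Incubations ran 30 min at room temperature, with 10 ug/mL donor/acceptor beads.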
G9a block: qHTS Assay for Inhibitors of Histone Lysine Methyltransferase G9a; Histone-lysine N-methyltransferase EHMT2 (Homo sapiens), Q96KQ7; G9a H3K9 monomethylation, AlphaScreen, 2 h; Potency, µM (top dose mostly 102 µM), inactives show at the top dose activity, negative = inhibition, hits mostly inhibitors; 350,000 compounds, 8.8% hits; further: potency means the concentration at half of the fitted maximal effect; on the % scale 0 is the no-effect control and ±100 the full control effect; nearly all actives have a fitted effect of over 75% in size
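Methyltransferase reactions run at room temperature for 2 h (20 nM enzyme, 500 nM biotin-H3K9 peptide, 20 uM SAM) after a 15 min compound preincubation; product detected by AlphaScreen beads and anti-H3K9me1 antibody.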
BAZ2B block: qHTS Assay for Inhibitors of BAZ2B. AlphaScreen BAZ2B-H3K14Ac peptide displacement. Potency, µM (series often up to 114 µM), for the others: at the highest dose activity change, negative = inhibition, usual class: inhibitors. 360,000 compounds, 4.4% hits. AID 504333, 2011; further: potency means the concentration at half of the fitted maximal effect; on the % scale 0 is the no-effect control and ±100 the full control effect; nearly all actives have a fitted effect of over 60% in size
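Protein-peptide AlphaScreen: BAZ2B 50 nM, b-H3K14Ac 50 nM, 1x PBS pH 7.4 + 0.01% Tween-20. Preincubation 30 min RT; cpd 30 min RT (top 110 uM); beads 20 min RT, light-protected.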
Sfp PPTase inh: qHTS Assay for Inhibitors of Bacillus subtilis Sfp phosphopantetheinyl transferase (PPTase). 4'-phosphopantetheinyl transferase ffp (Bacillus subtilis), Q9F4F7. Biochemical Sfp PPTase activity, qHTS. Potency, µM, for inactives: largest response in the series, negative = inhibition, most hits filed as inhibitors. 310,000 compounds, 3.5% hits;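 further: the enzyme is Sfp with the accession as filed and its product quenches rhodamine fluorescence; potency means the concentration at half of the fitted maximal effect; 0% = enzyme reaction without inhibitor and -100% = no enzyme wells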
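Step 1, compound plus 15 nM Sfp-PPTase, 15 min, room temperature. Step 2, add rhodamine-CoA (5 uM) and BHQ-2-YbbR (12.5 uM). Step 3, read 525/598 nm fluorescence at 0 and 30 min.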
12-hLO 8HQ R1: Cuvette-Based Assay for Inhibitors of 12-hLO (12-human lipoxygenase): 8HQ Series - Round 1 | AID 2163, 2009 | Potency, µM, actives largely listed as inhibitors | shares compounds with BAZ2B block | 35 compounds, 60% hits | purified 12-hLO, cuvette UV 234 nm product formation;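 active means compounds that slowed 12-hLO product formation enough to yield a measured IC50 potency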
JMJD2E inh-1: Inhibitors of Human Jumonji Domain Containing 2E (JMJD2E): 8HQs - Round 1. shares compounds with BAZ2B block. JMJD2E demethylase, FDH-coupled NADH fluorescence. Potency, µM (top dose mostly 57 µM), without a hit: top-dose activity, negative = inhibition, hits mostly inhibitors. 130 compounds, 89% hits. AID 493212, 2011
ME-1 growth: qHTS Assay for Compounds Blocking the Interaction Between CBF-beta and RUNX1 for the Treatment of Acute Myeloid Leukemia: ME-1 cellular proliferation; shares compounds with BAZ2B block; ME-1 cell proliferation, ATP luminescence, 48 h; Potency, µM (titrated, usually from 56.1 µM), for inactives: top-dose activity change, negative = inhibition, usual class: inhibitors; 140 compounds, 20% hits; AID 504370, 2011
JMJD2E inh-2: Confirmation qHTS Assay for Inhibitors of Human Jumonji Domain Containing 2E (JMJD2E); 140 compounds, 93% hits; AID 2677, 2010; Recombinant JMJD2E, FDH-coupled NADH fluorescence (FDH is formaldehyde dehydrogenase); shares compounds with JMJD2A Tudor inh; Potency, µM (highest dose often 56.8 µM), inactives show top-dose activity change, negative = inhibition, hits mostly inhibitors
FDH counter: Counterscreen for JMJD2E Inhibitors: qHTS Assay for Inhibitors of Formaldehyde Dehydrogenase (FDH) | shares compounds with JMJD2A Tudor inh | FDH enzyme assay, NADH fluorescence kinetic | Potency, µM (highest dose often 56.7 µM), without a hit: at the highest dose activity, negative = inhibition, most hits filed as inhibitors | 140 compounds, 10% hits | AID 2680, 2010
JMJD2E MALDI inh: MALDI-TOF-MS Assay for Inhibitors of Human Jumonji Domain Containing 2E (JMJD2E) | Potency, µM, usual class: inhibitors | shares compounds with JMJD2A Tudor inh | recombinant JMJD2E demethylation, MALDI-TOF-MS | 45 compounds, 90% hits;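 active means compounds whose IC50 for blocking JMJD2E demethylation is below 100 µM; inconclusive means dose dependent effect but IC50 above 100 µM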
Numbers without * were called inactive; i = inactive; u = inconclusive; x = not tested or not shown; [ ] = dose if it differs, or a comment. This is a sample that favours compounds with a hit; in the whole collection about 12% have one here. Unless noted, the call rests on the fitted dose curve; in most records, active means well fitted curve in the direction sought with a large enough effect; inconclusive means small, poorly fitted or top-dose-only effect, or another doubt; inactive means no such curve, though single readings can be large; an effect the other way counts as inactive or inconclusive.

SMILES	TDP1 inh	JMJD2A Tudor inh	HP1b binding inh	G9a block	BAZ2B block	Sfp PPTase inh	12-hLO 8HQ R1	JMJD2E inh-1	others
CCOC(=O)N1CCN(C(=O)CC(C)S(=O)(=O)c2cc3c(cc2C)NC(=O)CO3)CC1 (stereo not drawn)	0%	-15%	42%	12%	-1%	6%	x	x
O=C(NCCc1ccccc1)c1cccc(Br)n1	9%	x	x	-2%	x	-18%	x	x	ME-1 growth=-13%
Cc1cccc(C)c1NC(=S)N(CCN(C)C)C(C)c1ccccn1 (stereo not drawn)	7%	-21%	9%	-15%	x	-25%	x	x	ME-1 growth=-11%[25.6 µM]
COc1ccc(-n2nnnc2SCC(=O)N2CCN(C(=O)c3ccco3)CC2)cc1OC	8%	u	-16%	-10%[59 µM]	-8%	-10%	x	x
COCc1nnc(NC(=O)CCc2ccc(OC)cc2)s1	0%	6%	50%	x	-10%	6%	x	x
CCC(=O)NC(c1ccc(C)s1)c1cc(Cl)c2cccnc2c1O (stereo not drawn)	0%	-23%	x	x	x	x	3.5µM*	-6%	JMJD2E inh-2=10µM*;FDH counter=-9%
CCCN1C(=O)c2cccc3c(N4CCCCC4)ccc(c23)C1=O	-6%	109%	342%	51%[59 µM]	89%	18%	x	x
CCC(=O)NC(c1cc(Cl)c2cccnc2c1O)c1cccn1C (stereo not drawn)	2%	u	x	x	x	x	3.8µM*	16%
CCc1ccc(OCC(=O)NC(NC(=S)Nc2ccccc2)C(Cl)(Cl)Cl)cc1 (stereo not drawn)	5%	-8%	13%	-10%[59 µM]	8%	13%	x	x
CCC(=O)NC(c1cccs1)c1cc([N+](=O)[O-])c2cccnc2c1O (stereo not drawn)	4%	79µM*	-8%	u	7.9µM*	7.1µM*	0.8µM*	14µM*	JMJD2E inh-2=14µM*;FDH counter=-18%
O=C(C[C@@H]1C/C=C/CC[C@@H](Cc2ccc(F)cc2)C(=O)OC[C@H](Cc2ccccc2)NC1=O)N[C@H](CO)Cc1ccccc1	-2%	-18%	25%	x	x	x	x	x
Oc1ccc(COc2ccccc2Cl)c2cccnc12	3%	79µM*	x	x	x	x	x	13µM*	JMJD2E inh-2=13µM*;FDH counter=-27%
Oc1ccc(CCc2ccccc2)c2cccnc12	-8%	45µM*	x	x	x	x	x	7.1µM*	JMJD2E inh-2=9.1µM*;FDH counter=9%;JMJD2E MALDI inh=90*
CC(c1ccccn1)N(CCN(C)C)C(=S)Nc1cccc(F)c1 (stereo not drawn)	6%	-9%	14%	-10%[12.7 µM]	u	-18%	x	x	ME-1 growth=-4%[25.6 µM]
CNC(=S)Nc1ccc(C)cc1	3%	-10%	1%	14%	-19%	4%	x	x
CCC(=O)NC(c1ccco1)c1cc(Cl)c2cccnc2c1OC (stereo not drawn)	0%	-13%	27%	-23%[12.7 µM]	-2%	x	i	32µM*
CCOc1ccc(-c2noc(CCCC(=O)NC3CCCC3)n2)cc1OC	2%[0.0935 µM]	-22%	1%	-2%	-1%	15%	x	x
CC(=O)NC(c1ccco1)c1cc(Br)c2cccnc2c1O (stereo not drawn)	x	x	x	8%[12.7 µM]	28µM*	x	2µM*	29µM*
COc1ccccc1-n1cnnc1SC(C)C(=O)Nc1ccc(NC(C)=O)cc1 (stereo not drawn)	0%	2%	47%	-3%	3%	17%	x	x
O=C(O)C[C@@H]1C(=O)O[C@@H]2C(COC(=O)c3cc(O)c(O)c(O)c3)O[C@@H](OC(=O)c3cc(O)c(O)c(O)c3)[C@@H](OC(=O)c3cc(O)c(O)c4c3[C@H]1[C@H](O)C(=O)O4)[C@H]2OC(=O)c1cc(O)c(O)c(O)c1 (stereo partly drawn)	x	x	x	u	0.71µM*	45µM*	x	x	ME-1 growth=u
CC(=O)NC(c1cc(F)c2cccnc2c1O)C(C)C (stereo not drawn)	x	x	x	4%[12.7 µM]	79µM*	x	i	20µM*
O=[N+]([O-])c1ccc(NN=Cc2cccc([N+](=O)[O-])c2)cc1	x	u	-17%	x	x	x	x	x
CCC(=O)NC(c1ccc(F)cc1)c1cc(Cl)c2cccnc2c1O (stereo not drawn)	0%	-12%	x	x	x	x	x	16µM*	JMJD2E inh-2=16µM*;FDH counter=-18%
CCOC(=O)/C(=N\Nc1cc(Cl)ccc1Cl)N1CCOCC1	6%	-9%	20%	u	13%	-9%	x	x
Nc1cccc(N)c1	15%	x	x	x	x	x	x	x	ME-1 growth=-2%
N#CC(C#N)=Cc1ccc(OC(=O)c2ccccn2)cc1	2%	7.9µM*	33%	2.5µM*	8.9µM*	45µM*	x	x	ME-1 growth=u
CCC(=O)NC(c1ccco1)c1cc(Cl)c2cccnc2c1O (stereo not drawn)	0%	u	2%	17%	45µM*	11%	1µM*	6.3µM*	JMJD2E inh-2=6.3µM*;FDH counter=-27%
